The supplement of paper PMC12494721
Structures can show the parent of a compound that is named as a salt.

Each molecule was assayed on Escherichia coli IAI1 (assay: fold change of Cadaverine concentration vs plate DMSO controls (fold change (ratio)); higher = more amine produced, active = hit call of the paper (significant change in both replicates, either direction)). Conditions: incubation time: 27 h, anaerobic, 37 °C;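 for the amine columns active = adjusted P below 0.05 in both replicates with a change the same way and a mean fold change under 0.8 or over 1.25; inactive = the rest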.
Summary of the method: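 Amines were quantified by LC–triple-quadrupole MS in dynamic MRM mode against external calibration curves, with drift correction within each batch. The samples were whole anaerobic mGAM cultures of four gut bacterial strains, grown for 27 h at 37 °C in 80 µL wells and extracted with cold acetonitrile/methanol with 0.1% formic acid, then centrifuged. Values are reported as fold change over DMSO controls on the same plate. The mean of 2 biological replicates is given.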

Fold change of Cadaverine concentration, inactive:
CN1CCC(=C2c3ccccc3CCc3cccnc32)CC1 [Azatadine maleate] (20 µM) 0.966
CC(=O)OC[C@H]1O[C@@H]([S-])[C@H](OC(C)=O)[C@@H](OC(C)=O)[C@@H]1OC(C)=O.CCP(CC)CC.[Au+] [Auranofin] (20 µM) 0.996
C=CCOC(Cn1ccnc1)c1ccc(Cl)cc1Cl (stereo unspecified) (20 µM) 0.909
CC[C@H](C)C(=O)O[C@H]1CCC=C2C=C[C@H](C)[C@H](CC[C@@H]3C[C@@H](O)CC(=O)O3)[C@H]21 [Mevastatin] (20 µM) 1.07
NS(=O)(=O)c1cc2c(cc1Cl)NC(Cc1ccccc1)NS2(=O)=O (stereo unspecified) [Benzylhydrochlorothiazide] (20 µM) 0.887
O=c1[nH]c(=O)n(C2CCCO2)cc1F (stereo unspecified) [Tegafur] (20 µM) 0.967
Cc1nn(C)c(Oc2ccccc2)c1/C=N/OCc1ccc(C(=O)OC(C)(C)C)cc1 (20 µM) 0.987
CS(=O)(=O)OCCCCOS(C)(=O)=O [Busulfan] (20 µM) 1.04
CCSc1ccc2c(c1)N(CCCN1CCN(C)CC1)c1ccccc1S2 [Thiethylperazine maleate] (20 µM) 1.06
Cc1ncc([N+](=O)[O-])n1C [Dimetridazole] (20 µM) 1.07
CC[C@@H]1C(=O)OC[C@@H]1Cc1cncn1C [Pilocarpine nitrate] (20 µM) 1.04
Clc1ccc(C(Cn2ccnc2)OCc2ccsc2Cl)c(Cl)c1 (stereo unspecified) [Tioconazole] (20 µM) 0.982
c1coc(CNc2ncnc3[nH]cnc23)c1 [Kinetin] (20 µM) 0.999
CC1(C)O[C@@H]2C[C@H]3[C@@H]4CCC5=CC(=O)CC[C@]5(C)[C@@]4(F)[C@@H](O)C[C@]3(C)[C@]2(C(=O)CCl)O1 [Halcinonide] (20 µM) 1.02
CC(=O)N[C@@H](CC(C)C)C(=O)O [N-Acetyl-L-leucine] (20 µM) 1.07
COc1cccc(CCc2ccccc2OCC(CN(C)C)OC(=O)CCC(=O)O)c1 (stereo unspecified) [Sarpogrelate hydrochloride] (20 µM) 1.03
CN1CCC(=C2c3ccccc3CCc3sccc32)CC1 [Pizotifen malate] (20 µM) 1.04
Oc1ccc2ccccc2c1N=Nc1ccccc1 [Sudan I (1-phenylazo-2-hydroxynaphthalene)] (20 µM) 0.915
CC(C)(C)c1ccc(C(=O)CCCN2CCC(OC(c3ccccc3)c3ccccc3)CC2)cc1 [Ebastine] (20 µM) 1.01
O=c1oc2cc(O)ccc2s1 [Tioxolone] (20 µM) 0.989
CCCOc1ccc(C(=O)OCCN(CC)CC)cc1N [Proparacaine hydrochloride] (20 µM) 0.971
CC(C)NC[C@H](O)COc1cccc2ccccc12 [(S)-(-)-Propranolol hydrochloride] (20 µM) 0.968
COc1cc(C(=O)NCc2ccc(OCCN(C)C)cc2)cc(OC)c1OC [Trimethobenzamide hydrochloride] (20 µM) 1.02
N[C@@H](Cc1cc(I)c(Oc2cc(I)c(O)c(I)c2)c(I)c1)C(=O)O [(L) Thyroxine] (20 µM) 1
O=C(NCC(O)CO)c1c(I)c(C(=O)NCC(O)CO)c(I)c(N(CCO)C(=O)CO)c1I (stereo unspecified) [Ioversol] (20 µM) 0.924
CCCCC[C@H](O)/C=C/[C@H]1[C@H](O)CC(=O)[C@@H]1CCCCCCC(=O)O [Alprostadil] (20 µM) 1.01
CC(C)(CO)[C@@H](O)C(=O)NCCCC(=O)O [Hopantenate calcium] (20 µM) 1.03
Cc1nnc(NS(=O)(=O)c2ccc(N)cc2)s1 [Sulfamethizole] (20 µM) 1.03
OC[C@H](O)C(O)[C@@H](O)CO [L-Arabinitol] (50 µM) 0.981
CN/C(=N\CCSCc1nc[nH]c1C)NC#N [Cimetidine] (20 µM) 1.03
CCN(CC)C(=O)/C(C#N)=C/c1cc(O)c(O)c([N+](=O)[O-])c1 [Entacapone] (20 µM) 0.977
